Screens from PubChem BioAssay.
KB-3-1 tox: kills parental KB-3-1 adenocarcinoma cells; KB-3-1 viability, CellTiter-Glo ATP luminescence, 72 h; Potency, µM (series often up to 46.1 µM), usual class: cytotoxic; actives 1.4% (n = 400,000); AID 1347075; further: on the % scale 0 is the no-effect control and ±100 the full control effect; nearly all actives have a fitted effect of over 60% in size
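Using CellTiter-Glo luminescence, growth of non-resistant KB-3-1 adenocarcinoma cells is assessed 72 h after pin-tool compound addition at 37 °C. Normalized responses across the concentration series yield fitted curves.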
SW480 rerep: DNA re-replication induction in SW480 cells; Potency, µM (series often up to 46.1 µM), inactives show at the top dose re-replication activation, hits mostly activators; actives 1.8% (n = 340,000); SW480 DNA re-replication, Hoechst DNA content imaging, 48 h; further: % of control where 0% means no effect; nearly all actives have a fitted effect of over 55% in size
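Cells (250 per well) received 23 nL compound or DMSO by pin tool and were kept 48 hr at 37 C, 5% CO2. Nuclei were then stained with Hoechst for 40 min and scanned for DNA content.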
12-LOX inh: blocks human arachidonate 12S-lipoxygenase; P18054; purified 12hLO, xylenol orange hydroperoxide absorbance; Potency, µM (doses to about 108 µM), inactives show at the top dose activity change, negative = inhibition, usual class: inhibitors; actives 1.1% (n = 580,000); AID 1671190; further: on the % scale 0 is the no-effect control and ±100 the full control effect
Target sequence (P18054 whole entry, looked up): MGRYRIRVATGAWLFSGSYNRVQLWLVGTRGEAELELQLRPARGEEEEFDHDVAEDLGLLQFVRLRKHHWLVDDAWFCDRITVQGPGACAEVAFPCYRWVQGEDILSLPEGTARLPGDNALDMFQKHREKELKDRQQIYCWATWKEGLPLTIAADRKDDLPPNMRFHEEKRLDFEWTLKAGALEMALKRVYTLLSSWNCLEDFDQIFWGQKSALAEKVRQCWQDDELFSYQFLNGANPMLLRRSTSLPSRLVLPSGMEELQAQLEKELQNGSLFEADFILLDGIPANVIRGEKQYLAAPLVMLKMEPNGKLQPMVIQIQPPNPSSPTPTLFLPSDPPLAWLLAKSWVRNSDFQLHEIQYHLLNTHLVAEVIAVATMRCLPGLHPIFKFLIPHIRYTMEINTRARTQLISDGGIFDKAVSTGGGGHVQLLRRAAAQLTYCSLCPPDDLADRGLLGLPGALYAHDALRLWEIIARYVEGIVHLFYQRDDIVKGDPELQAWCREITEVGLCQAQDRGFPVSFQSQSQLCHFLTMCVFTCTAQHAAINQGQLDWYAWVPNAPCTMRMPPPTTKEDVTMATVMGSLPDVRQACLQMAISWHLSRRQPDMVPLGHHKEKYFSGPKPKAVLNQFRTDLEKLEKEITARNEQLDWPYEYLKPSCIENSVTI
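Purified human 12hLO at 150 nM in 25 mM Hepes, 0.01% Triton X-100, pH 7.0, preincubated 15 min at room temperature with compound. Reaction started with 40 uM arachidonic acid, 30 min at room temperature. Hydroperoxide measured by Fe-xylenol orange, 573/405 nm absorbance ratio.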
PINK1 expr mod: PINK1 expression modulation; PINK1 immunofluorescence, high-content cytometry, 24 h; Potency, µM (doses to about 76.6 µM), for inactives: top-dose activation (PINK1 increase), usual class: activators; actives 0.2% (n = 410,000); AID 624263; active means well fitted activation curve with a large enough effect; inconclusive means small, poorly fitted or top-dose-only effect; cell line not stated here; further: % of control where 0% means no effect; nearly all actives have a fitted effect of over 65% in size
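A stable cell line was treated with compounds at 5 concentrations for 24 hours, with CCCP as control. PINK1 levels and mitochondrial localization were measured by immunofluorescence with mitochondrial, cell and nuclear markers after fixation, read by laser-scanning cytometry.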
MCF10A rereplic: DNA re-replication induction in MCF 10a cells; MCF 10A DNA re-replication, Hoechst nuclear intensity, 48 h; Potency, µM (titrated, usually from 46.1 µM), for the others: at the highest dose activity, positive = re-replication, hits mostly activators; AID 624296; actives 2.9% (n = 350,000); further: % of control where 0% means no effect; nearly all actives have a fitted effect of over 50% in size
KB-V1 MDR tox: KB-V1 MDR subline cytotoxicity. Potency, µM (series often up to 46.1 µM), hits mostly cytotoxic. KB-V1 MDR cells viability, CellTiter-Glo, 72 h. actives 3.4% (n = 400,000); further: on the % scale 0 is the no-effect control and ±100 the full control effect; nearly all actives have a fitted effect of over 60% in size
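Cytotoxicity via CellTiter-Glo luminescence after 72 h compound exposure at 37 degrees C. Cells: drug-selected KB-V1 line, DMEM phenol-red free plus 10% FBS. Compounds tested at multiple concentrations; normalized data fitted to concentration-effect curves.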
* marks the source's active call; other numbers are inactive results; i = inactive; u = inconclusive; x = no result shown; [ ] = remark or other dose. Shown are actives, neighbours in structure and some others; about 5.8% of the full set was active somewhere. Unless noted, the call rests on the fitted dose curve; in most records, active means well fitted curve in the direction sought with a large enough effect; inconclusive means small, poorly fitted or top-dose-only effect, or another doubt; inactive means no such curve, though single readings can be large; an effect the other way counts as inactive or inconclusive. Potency means the concentration at half of the fitted maximal effect.

SMILES	KB-3-1 tox	SW480 rerep	12-LOX inh	PINK1 expr mod	MCF10A rereplic	KB-V1 MDR tox
COc1ccc(Nc2nc(-c3ccc(F)cc3F)cs2)cc1	x	x	16µM*	x	x	x
CC(C)NC(=S)N/N=C/c1ccc(C(C)(C)C)cc1	i	-4%	32µM*	u	u	u
Cc1cccc(-c2noc(-c3ccc(N4CCN(C)CC4)c([N+](=O)[O-])c3)n2)c1	18µM*	x	u	1%	x	i
Clc1ccc(CN2C3=NCCCN3c3ccccc32)cc1	u	-2%	4%	0%	5%	i
CC(C)(C)NC(=O)C(c1ccc(C#N)cc1)n1c(=O)c(-c2ccco2)nc2ccccc21 (centres undefined)	i	x	u	x	x	i
COc1ccc(OC)c(CN2C(=O)c3ccccc3C2c2nnnn2-c2ccc3c(c2)OCCO3)c1 (centres undefined)	4.6µM*	x	-1%	5%	x	i
Cc1ccc(NC(=O)Cn2c(=O)oc3cc(S(=O)(=O)N4CCC(C)CC4)ccc32)cc1C	u	u	13%[57.4 µM]	5%	21µM*	u
CC(C)CN(Cc1c(O)ccc2ccccc12)CC(C)C	i	-7%	40µM*	1%	-13%	i
CN(C)[C@H]1N(C(=O)c2ccc(Br)cc2)N=C2c3ccccc3S(=O)(=O)N21	i	-3%	-8%	-2%	3%	8.2µM*
CCCCCn1nc(C(=O)OCCOc2cccc(C)c2)c2ccccc2c1=O	x	x	2%	x	x	x
COC(=O)c1ccc(CNCC(=O)Nc2ccc(C(=O)OC)cc2)cc1	i	2%	0%	2%	16µM*	i
Cc1cccc(/C=N\NC(=O)c2ccccc2-n2cccc2)c1	i	-9%	2%	-1%	-35%	i
Clc1ccc(N/N=C/c2cccc(/C=N/Nc3ccc(Cl)c(Cl)c3)c2)cc1Cl	x	x	0.71µM*	x	x	x
Cc1ccn(-c2n[nH]c(C)c2[N+](=O)[O-])n1	i	0%	-9%	-1%	-6%	i
COC(=O)c1sc(NC(=O)COc2cc(C)cc(C)c2)nc1C	x	x	-17%	x	x	x
O=S(=O)(c1ccc(Br)cc1)c1cnc2ccccc2n1	i	18µM*	-19%	2%	u	i
CCOC(=O)[C@H](CCc1ccccc1)N[C@@H](C)C(=O)N1Cc2ccccc2C[C@H]1C(=O)O	i	0%	u	4%	0.12µM*	i
COc1cc2c(cc1OC)CN(C(C)C(=O)N1CCc3ccccc31)CC2 (centres undefined)	u	u	10%	4%	u	u
CCc1ccc2oc(-c3ccc(NC(=O)CC(C)C)cc3)nc2c1	x	x	-2%	x	x	x
CCCn1nnnc1CN1CCCC1c1ccc(OCC)cc1 (centres undefined)	x	x	-2%	x	x	x
NC(c1csc(NC(=O)Nc2ccccc2)n1)C1CCCCC1 (centres undefined)	u	x	8%	0%	x	18µM*
CCOc1ccc(N2C(=O)/C(=C/c3ccccc3)N=C2SC)cc1	i	7%	-3%	7%	5.8µM*	i
COc1ccc(CNC(=O)c2sc(=O)n(Cc3cc(Cl)ccc3OC)c2C)cc1	i	x	14%	2%	x	u
Cc1cc(NC(=O)/C=C/c2cccc(Cl)c2)n(-c2nc3ccccc3[nH]2)n1	u	u	-1%	15%	21µM*	u
COc1ccccc1N1CCN(/N=C/c2ccc(O)c(O)c2)CC1	i	13µM*	u	4%	17%	i
SMILES	KB-3-1 tox	SW480 rerep	12-LOX inh	PINK1 expr mod	MCF10A rereplic	KB-V1 MDR tox
Cc1occc1C(=O)N1CCN(c2ccccc2)CC1	i	u	-12%	2%	3%	u
COc1cc2c(cc1OC)C(c1oc(-c3ccc(-c4cc(Cl)ccc4Cl)o3)cc1C)=NCC2	u	x	x	2%	x	i
Cc1ccccc1C(=O)N1CCC(N2CCCCCC2=O)CC1	x	x	89µM*	x	x	x
CCOC(=O)c1c(NC(=O)c2ccc(C)cc2)sc2c1CCCCC2	i	x	-15%	2%	x	i
CC1CCN(C(=S)NC(=O)c2ccccc2)CC1	i	-4%	0%	-1%	-2%	i
CC(C)(C)C1CCc2c(sc(NC(=O)CSc3ncn[nH]3)c2C#N)C1 (centres undefined)	u	u	u	u	u	16µM*
CC(C)(C)c1cc(C(=O)Nc2ccccc2)ccn1	i	-6%	41%	-2%	4%	21µM*
C=C(CN(C)C)C(=O)c1ccc(C)cc1C	u	5.8µM*	u	-2%	2.9µM*	u
CC(C)c1ccc(Nc2nc(Cl)nc(NCCO)n2)cc1	i	-3%	0%	5%	3%	i
COc1ccc(N2CCN(C(c3ccccc3OC)c3nnnn3C3CCCC3)CC2)cc1 (centres undefined)	i	1%	u	-1%	6%	i
S=C(NCc1ccco1)Nc1ccc(Oc2ccccc2)cc1	i	-138%	45µM*	-1%	-1%	i
COc1ccc(C(=O)/C=C2/C(=O)Nc3ccccc32)cc1OC	i	u	-20%	8%	8.2µM*	i
COc1ccc2sc(-c3ccccc3OC)c(-c3ccc(O)cc3)c2c1	i	2%	u	4%	16µM*	i
CNC(=O)c1[nH]nc2c1CCc1cc(OC)ccc1-2	i	u	11%	2%	1%	i
CC1(C)c2ssc(=S)c2-c2ccccc2N1C(=O)CSC1=NCCS1	i	4%	-14%	-3%	23%	16µM*
CC(=O)c1sc(NC(=O)C2(F)C(F)(F)C(F)(F)C(F)(F)C(F)(F)C2(F)F)nc1C	u	0%	-4%[57.4 µM]	x	9.2µM*	7.3µM*
CCN(CC)CCCNC(=O)c1cc2c(-c3cccc(OC)c3)nn(C)c2s1	i	u	0%	2%	u	i
CC(C)Cn1c(N)c(C(=O)COC(=O)c2c(F)cccc2F)c(=O)n(C)c1=O	u	-56%	-9%	2%	0.52µM*	i
COc1ccc(CCN2C(=O)NC(NC(=O)CCc3ccccc3)(C(F)(F)F)C2=O)cc1OC (centres undefined)	i	2%	-1%	2%	0%	21µM*
